# Experimental data published in PubChem BioAssay.
# Test system: Human papillomavirus type 1a E7 protein (residues 1-88)
# Test: HPV1a E7 small-molecule binders, primary screen, biochemical, small-molecule microarray, residues 1-88, 635 nm (AID 1129)
# Conditions: small-molecule microarray binding, fluorescence 635 nm; higher = more signal
row,Structure (SMILES),composite z-score
1,Cc1ccc(S[C@]2(C(=O)NCCCN(C)C)CC(=O)N(C3CCCCC3)[C@@H]2c2ccc(CO)cc2I)cc1,-0.171
2,O=C1C2C=CC(C(O)C#Cc3ccccc3)N(Nc3ccccc3)C2C(=O)N1c1ccccc1 (stereo unspecified),0.356
3,O=C1NC(=O)C2C1C=CC(C(O)C=Cc1ccc([N+](=O)[O-])cc1)N2Nc1ccccn1 (stereo unspecified),0.235
4,Cc1ccc(S(=O)(=O)N[C@H]2COC(=O)CC=C[C@H](C)COC(=O)N[C@@H](C)C(=O)CC=C[C@@H]2C)cc1,-0.368
5,Cc1ccc(N2C(=O)c3ccccc3[C@](C)(C(=O)NCC(C)C)[C@@H]2c2ccc(CO)cc2)nc1,-1.2
6,O=C1C2C=CC(C(O)c3ccccc3)N(n3cnnc3)C2C(=O)N1Cc1ccccc1 (stereo unspecified),0.561
7,COc1cc([C@@H]2N[C@H](C(=O)O)Cc3c2[nH]c2ccccc32)cc(OC)c1OC,0.431
8,C=CCNC(=O)[C@H]1[C@@H]2C(=O)O[C@@H](c3ccccc3)[C@@H](c3ccccc3)N2[C@@H](c2ccc(O)cc2)[C@]12C(=O)Nc1ccc(C#CCNC(N)=O)cc12,-0.572
9,CCC#CCN(Cc1ccccc1Br)[C@H](/C=C/c1ccccc1)[C@@H](O)Cc1ccccc1,-0.518
10,CCCC=C(CCC)[C@@H](NC(=O)c1ccccc1)c1ccccc1,0.3
11,CO[C@H]1O[C@H](CO)[C@@H](OC(=O)CCc2ccccc2)[C@@H]2OC(=O)[C@H](Cc3cccc(Br)c3)C/C=C/C[C@@H](Cc3cccc(Br)c3)C(=O)O[C@@H]12,0.399
12,C=CCC(OC(C)=O)[C@@H]1[C@@H](N(Cc2cccc3ccccc23)C(=O)c2ccc(C)cc2)c2cc(OCCCO)ccc2N1C(=O)c1ccc(-c2ccccc2)cc1 (stereo partly specified),-0.0588
13,Cc1ccc(N2C(=O)c3ccccc3[C@](C)(C(=O)O)[C@@H]2c2ccc(CO)cc2)nc1,-0.914
14,C[C@@H]1CC[C@H]2C(=O)N3[C@@H](CC[C@@H](C)[C@@H]3c3cccc(N4CCOCC4)c3)C(=O)N2[C@H]1c1cccc(N2CCOCC2)c1,0.978
15,Cc1ccc(S[C@]2(C(=O)NCCN3CCOCC3)CC(=O)N(C3Cc4ccccc4C3)[C@@H]2c2ccc(CO)cc2I)cc1,-0.521
16,N#Cc1ccc(NN2C(C(O)c3ccc(I)cc3)C=CC3C(=O)N(c4ccccc4)C(=O)C32)cc1 (stereo unspecified),1.25
17,CCOC(=O)[C@H]1C/C=C/C[C@H](C(=O)OCC)C(=O)O[C@H]2[C@@H](OC)O[C@H](CO)[C@@H](OC(=O)Nc3ccc(Br)cc3)[C@@H]2OC1=O,1.21
18,C[C@@H]1C=CCC(=O)OC[C@H]2O[C@@H](C=C[C@@H]2O)[C@H](C)C=CCC(=O)OC[C@H]2O[C@H]1C=C[C@@H]2O,-0.145

row,Structure (SMILES),composite z-score
1,CO[C@@H]1COC(=O)[C@H](C)NC(=O)CC=C[C@@H](C)[C@H](NS(=O)(=O)c2ccc(C)cc2)COC(=O)CC=C[C@@H]1C,0.0643
2,C=C(CCCC)/C(=C/C[C@@H](OC(=O)c1ccncc1)c1cccc(OCCO)c1)c1cc(C(=O)OC)ccc1OC,1.17
3,[N-]=[N+]=NCc1ccccc1C[C@]1(C(N)=O)N=C(c2ccc(OCCCO)cc2)O[C@H]1c1ccccc1CN=[N+]=[N-],0.974
4,CCCCO[C@H]1C[C@H]2C(Br)=C[C@@]1(CO)C(=O)[C@]21CO1,-0.153
5,CC(C)N1CC=CC23O[C@@H]4/C=C\CCCOC(=O)C4[C@H]2C(=O)N(CCCCCO)[C@@H]3C1=O (stereo partly specified),-1.79
6,CO[C@@H]1COC(=O)[C@H](C)NC(=O)CC=C[C@@H](C)[C@H](OC)COC(=O)[C@H](C)NC(=O)CC=C[C@H]1C,0.207
7,CCOC(=O)C[C@H]1[C@H](OC(=O)Cc2ccc3c(c2)OCO3)[C@@H](NC(=O)c2ccc3ccccc3c2)c2cc(OCCCO)ccc2N1C(=O)Cc1ccc(OC)cc1,0.836
8,CCCN1C(=O)[C@@]2(CCS(=O)(=O)c3ccccc3)N=C(c3ccc(OCCCO)cc3)O[C@H]2c2ccccc21,1.23
9,CCCC[C@@H]1C[C@H]1[C@@H](NC(=O)c1cccs1)c1ccc(Cl)cc1,-1.19
10,C[C@H]1COC(=O)[C@@H]2CCCN2C(=O)[C@@H](C)COC(=O)[C@@H]2CCCN2C1=O,-0.367
11,[N-]=[N+]=NCc1ccccc1C[C@@]1(C(=O)O)N=C(c2ccc(OCCCO)cc2)O[C@@H]1c1ccccc1N=[N+]=[N-],1.22
12,O=C1C2C=CC(C(O)C(c3ccccc3)c3ccccc3)N(Nc3ccc([N+](=O)[O-])cc3)C2C(=O)N1c1ccccc1 (stereo unspecified),1.24
13,CO[C@H]1COC(=O)[C@H](CCSC)NC(=O)CC=C[C@@H](C)COC(=O)[C@@H](OCc2ccccc2)C=C[C@@H]1C,-0.762
14,CCC(=O)[C@]12O[C@@]3([C@@H]4C(=O)OCC[C@@H]41)N(Cc1ccccc1)C(C)=C(C(=O)OC)[C@@H](c1ccccc1)N3C2=O,-2.31
15,COC(=O)[C@@]1(Cc2ccc(OC)cc2)[C@H]2c3cc(C(=O)N(C)C)n(CCc4ccc(OC)c(Br)c4)c3C[C@H]2CN1C(=O)c1ccccc1,1.23
16,C#CCCCON=C1C[C@@H](O)[C@@H](O)[C@@H]2[C@@H]3C(=O)N(Cc4ccc5c(c4)OCO5)C(=O)[C@@H]3CC[C@H]12,0.57
17,COC(=O)c1c(CC[C@@H](CO)NC(=O)N[C@H](Cn2cc(-c3cncn3C)nn2)C(C)C)oc(C(C)=O)c1C(=O)OC,0.722
18,CCOC(=O)C1=CC[C@@H](c2ccc(-c3ccc(OCc4ccccc4)cc3)c(OC)c2)N(S(=O)(=O)c2ccc(C)cc2)[C@H]1c1ccccc1,1.2
